HT1080 IDH1KD tx – kills HT-1080 cells with IDH1 knockdown; HT-1080 IDH1 knockdown viability, ATP luminescence, 48 h; Potency, µM (top dose mostly 46.1 µM), usual class: cytotoxic; 360,000 compounds, 2% hits; AID 686971
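After a 2 h attachment period, IDH1KD HT-1080 cells took pin-transferred compound for 48 h at 37 °C; ATP-based luminescence after 10 min room-temperature reagent incubation reported viability.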
KB-V1 MDR tox – KB-V1 MDR subline cytotoxicity | 400,000 compounds, 3.4% hits | Potency, µM (series often up to 46.1 µM), hits mostly cytotoxic | AID 1347076 | KB-V1 MDR cells viability, CellTiter-Glo, 72 h; also: nearly all actives have a fitted effect of over 60% in size
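Readout: CellTiter-Glo luminescence, 10 min after addition. Cells: KB-V1 MDR subline, 72 h at 37 degrees C with compound. Analysis: corrected, normalized data fitted to concentration-effect curves.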
DT40 TDP1 no CPT – qHTS for Inhibitors of human tyrosyl-DNA phosphodiesterase 1 (TDP1): qHTS in cells in absence of CPT; DT40 Tdp1-/- hTDP1 cells, no CPT, ATP luminescence, 48 h; Potency, µM (titrated, usually from 46.2 µM), actives largely listed as inhibitors; 420,000 compounds, 15% hits; also: nearly all actives have a fitted effect of over 55% in size
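Readout: luminescence from CellTiter-Glo after 30 min in the dark at RT. Cells: DT40 Tdp1-/- with stable hTDP1, 400/well. Exposure: compounds alone, ≥48 hr, 37 °C.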
HT1080-NT tox – kills 2HG-producing HT-1080-NT fibrosarcoma cells. Potency, µM (doses to about 46.1 µM), most hits filed as cytotoxic. 360,000 compounds, 1.6% hits. AID 686970. HT-1080-NT fibrosarcoma viability, CellTiter-Glo ATP luminescence, 48 h;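 also: NT is the 2HG producing partner of a matched IDH1 knockdown line; nearly all actives have a fitted effect of over 55% in size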
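Viability of the 2HG-overproducing fibrosarcoma line after 48 hours of compound exposure at 37 degrees C was determined by luminescence with CellTiter-Glo, and concentration-effect curves were then fitted and categorized.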
KB-3-1 cytotox – kills parental KB-3-1 adenocarcinoma cells; Potency, µM (highest dose often 46.1 µM), hits mostly cytotoxic; KB-3-1 viability, CellTiter-Glo ATP luminescence, 72 h; 400,000 compounds, 1.4% hits; also: nearly all actives have a fitted effect of over 60% in size
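KB-3-1 parental drug-naive adenocarcinoma cells in DMEM/10% FBS, incubated 72 h at 37 C with pin-transferred compounds across a concentration series. Viability by CellTiter-Glo luminescence; concentration-response curves fitted after normalization.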
TDP1 cell CPT – growth inhibition of DT40 Tdp1-/-;hTDP1 cells with camptothecin (screen for TDP1 inhibitors); chicken DT40 Tdp1-/-;hTDP1 cells + 20 nM CPT, ATP luminescence, 48 h; Potency, µM (highest dose often 46.2 µM), hits mostly inhibitors; 420,000 compounds, 12% hits; AID 686979; also: nearly all actives have a fitted effect of over 55% in size
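Chicken DT40 Tdp1-/- cells stably complemented with human TDP1 were seeded at 400 cells/well in medium containing 20 nM camptothecin, exposed to pin-transferred compounds, and grown at 37 °C for at least 48 hr. Viability was read as ATP luminescence.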
A number is an active result; 0 = inactive; ? = inconclusive; - = no result given; ! = a repeat was not active. The list is not random: actives were taken first. Their share in the collection is about 19%. Calls follow the shape of the dose curve; as a rule, active = well fitted curve in the direction sought with a large enough effect; inconclusive = small, poorly fitted or top-dose-only effect, or another doubt; inactive = no such curve, though single readings can be large; an effect the other way counts as inactive or inconclusive.

SMILES	HT1080 IDH1KD tx	KB-V1 MDR tox	DT40 TDP1 no CPT	HT1080-NT tox	KB-3-1 cytotox	TDP1 cell CPT
CCCCCCCCN1[C@@H](CC(C)=O)c2ccc(/C=C/C(C)=O)cc2S1(=O)=O	-	?	5.6µM	-	?	4µM
Cc1c(C(=O)Nc2ccc3c(c2)OCCO3)oc2ccc(Br)cc12	0	21µM	0	0	0	0
Nc1cc([N+](=O)[O-])cc(N)c1N	-	0	?	-	0	?
COc1ccc(NC(=O)NC(C)c2c(-n3cccc3)sc3c2CCN(C)C3)c(OC)c1 (stereo unspecified)	-	-	23µM	-	-	?
Brc1cccc(C2Nc3cccc4cccc(c34)N2)c1	0	?	0	0	0	?
O=C(CC[C@H]1O[C@@H](n2cnc3c(NC(=O)c4ccccc4)ncnc32)[C@H](O)[C@@H]1O)NCc1cccc2ccccc12	0	0	0	0	0	0
CCOC(=O)c1c(CC(C)C)csc1NC(=O)c1ccccc1C(=O)O	0	0	0	0	0	0
Cc1ccc(NC(=O)C2CCN(S(=O)(=O)c3c(C)noc3/C=C/c3ccco3)CC2)cc1C	-	-	13µM	-	-	?
Cc1csc[n+]1CC(=O)c1ccc(I)cc1	-	0	?	-	0	16µM
COc1cccc(C(=O)NC(=NCCc2c[nH]c3ccc(OC)cc23)Nc2nc(C)cc(C)n2)c1	-	23.1µM	-	-	0	-
Cc1onc(-c2ccccc2)c1CNC(=O)Nc1ccccc1	0	?	?	0	0	0
COc1ccc(NC(=O)CCS(=O)(=O)c2nc(-c3ccc4c(c3)OCO4)cc(C(F)(F)F)n2)cc1OC	-	0	?	-	0	?
CCOc1ccccc1NC(=O)C(OC(=O)c1ccc(CC)cc1)c1ccccc1 (stereo unspecified)	0	0	?	0	?	16.4µM
CC(NC(=O)NC1CCCCC1)C(c1cccs1)N1CCOCC1 (stereo unspecified)	0	0	0	0	0	0
COc1ccc(CC(=O)NCC(c2cccs2)S(=O)(=O)c2ccc(C)cc2)cc1 (stereo unspecified)	-	0	26µM	-	0	?
CCCc1cc(C(=O)NC2CCCCC2)no1	0	0	0	0	0	0
O=C(Nc1ccc2oc(-c3ccc(Cl)c(Cl)c3)nc2c1)c1ncn[nH]1	0	0	5.2µM	0	0	5.2µM
Cc1ccn2c(=O)nc(SCC(=O)N3N=C(c4cccs4)CC3c3ccc(F)cc3)nc2c1 (stereo unspecified)	0	0	18µM	0	0	?
C[C@H]1CN([C@@H](C)CO)S(=O)(=O)c2ccc(C#CC3CC3)cc2O[C@@H]1CN(C)S(C)(=O)=O	0	0	?	0	0	0
OCCN(Cc1ccccc1)CC(O)COc1ccc(-c2ccccc2)cc1 (stereo unspecified)	?	?	?	?	?	29µM
CCCCOc1ccc(C(=O)Nc2ccc3c(c2)CCCN3C(=O)c2cccs2)cc1	-	?	5.2µM	-	?	5.8µM
Cc1csc(NC(=O)c2cc3c(C)nn(Cc4ccccc4Cl)c3s2)n1	?	0	16µM	?	0	?
Cc1nn(-c2ccccc2)c(C)c1C(=O)NCc1ccc(F)cc1	0	0	0	0	0	0
N#CC1(NC(=O)COC(=O)c2cccc(-n3cnnn3)c2)CCCCC1	0	?	0	0	0	0
Cc1c(Cl)cccc1NC(=S)NC(=O)c1cncc(Br)c1	0	0	?	0	0	0
SMILES	HT1080 IDH1KD tx	KB-V1 MDR tox	DT40 TDP1 no CPT	HT1080-NT tox	KB-3-1 cytotox	TDP1 cell CPT
CC(C)(C)n1nnnc1C(c1ccccc1)N1CCN(c2c(Cl)cncc2Cl)CC1 (stereo unspecified)	0	?	16µM	0	?	?
CCOC(=O)c1cc2c(=O)n3ccccc3nc2n(CC2CCCO2)c1=NC(=O)c1cccc(C)c1 (stereo unspecified)	-	?	5.8µM	-	0	5.2µM
O=C(COc1ccccc1)Nc1nc2c(s1)CCCC2	0	0	?	0	?	?
O=C(NC(=S)Nc1ccc(CN2CCOCC2)cc1)c1ccc(-c2cccc(Cl)c2)o1	?	?	7.3µM	?	0	16µM
CC(C)(C)c1ccc(/C=N/NC(=S)NC2CCCCC2)cc1	?	?	11.6µM	0	?	14.6µM
CCOC(=O)C1(C)CCN1C(=O)c1ccc(OC)c(OC)c1 (stereo unspecified)	0	0	0	0	0	0
Nc1nc(CCl)nc(Nc2cccc3ccccc23)n1	?	?	3.3µM	0.52µM	?	?
CCN(CCO)CCCC(C)Nc1ccnc2cc(Cl)ccc12 (stereo unspecified)	-	-	4.1µM!	-	-	2.6µM
O=C(c1csc(Nc2ccccc2Cl)n1)N1CCCC1	0	21µM	?	0	0	0
CN(C)S(=O)(=O)c1ccc(N2CCCC2)c(C(=O)Nc2nc3ccccc3s2)c1	?	?	?	0	?	?
O=C(COc1cccc(Br)c1)N/N=C/c1ccc2c(c1)OCCO2	0	0	0	0	0	0
Cc1cccc(-n2c(C)cc(/C=C3/C(=N)N4C(c5ccccc5)=CSC4=NC3=O)c2C)c1	0	0	21µM	0	0	?
CCC(=O)N(Cc1ccco1)c1nc(-c2ccc(OC)cc2)cs1	0	0	0	0	0	0
CC(C)(C)OC(=O)N1CCCN(C(c2cc3ccccc3o2)c2nnnn2C(C)(C)C)CC1 (stereo unspecified)	?	?	?	?	0	?
CC(C)C1=CC(=Nc2ccc(S(N)(=O)=O)cc2)C=C(C(C)C)C1=O	0	0	23µM	0	0	16µM
CCC(C)C(NC(=O)[C@@H](NC(=O)c1ccccc1F)C(C)C)C(=O)OC (stereo partly specified)	0	0	0	0	0	?
COc1cccc(/C=N/NC(=O)C(=O)N/N=C/c2cccc(OC)c2OC)c1OC	23µM	0	0	?	0	0
CC(/C=N/Nc1nncc(=O)[nH]1)=C\c1ccccc1	0	0	0	0	0	0
CC(=O)C[n+]1cccc(Br)c1	-	0	0	-	0	0
O=C(NCc1ccccc1)C(=O)Nc1ccc2nc3n(c(=O)c2c1)CCCCC3	-	0	0	-	0	0
CCn1c(SCC(=O)Nc2nc(-c3ccc(C)cc3)cs2)nnc1-c1ccccc1O	?	0	?	?	?	?
CC(=O)Nc1cccc(-c2ccnc3c2CC(C(=O)Nc2cccc(NS(C)(=O)=O)c2)O3)c1 (stereo unspecified)	0	0	0	0	0	0
O=C(Nc1nnc(-c2ccc(Cl)cc2)o1)C1=COCCO1	0	8.2µM	0	0	0	0
Cc1cccc(NC(=O)c2ccc3c(Cl)c4c(nc3c2)CCCC4)n1	0	0	20.6µM	0	0	?
COc1cc(=O)n2c(c1C(=O)N(C)Cc1nonc1C)CCN(C(=O)c1cccc(C)c1C)CC2	-	-	0	-	-	0

Compound activity from PubChem.
